Results filed as inconclusive are left out. Calls of active or inactive are those of the source. Calls come from the whole dose curve; as a rule, active = well fitted curve in the direction sought with a large enough effect; inconclusive = small, poorly fitted or top-dose-only effect, or another doubt; inactive = no such curve, though single readings can be large; an effect the other way counts as inactive or inconclusive.
Experiments:
[1] = test system: Zika virus NS2B-NS3 protease; experiment: Primary screen GU AMC qHTS for Zika virus inhibitors (AID 1347154); note: nearly all actives have a fitted effect of over 70% in size; note: potency is the fitted concentration of half-maximal effect
Method in brief: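 Unlinked Zika NS2B hydrophilic domain/NS3 protease domain noncovalent complex (25 nM final) in 10 mM Tris-HCl pH 8.0, 0.01% Tween 20, with AMC peptide substrate. Fluorescence (ex 340, em 450 nm) change over 15 min, room temperature; percent inhibition fitted to 4-parameter Hill equation.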

[2] = test system: Zika virus NS2B-NS3 protease (linked construct); experiment: Primary screen NINDS Rhodamine qHTS for Zika virus inhibitors (AID 1347160); note: nearly all actives have a fitted effect of over 55% in size; note: potency is the fitted concentration of half-maximal effect
Method in brief: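 Single-chain NS2B-NS3 protease, 25 nM, pH 8.0; compounds preincubated 15 min. Activity: Rhodamine110 release from 1.5 microM substrate over 15 min, room temperature, data fitted to 4-parameter Hill.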

[3] = test system: Zika virus NS2B-NS3 protease (unlinked complex); experiment: Primary screen GU Rhodamine qHTS for Zika virus inhibitors: Unlinked NS2B-NS3 protease assay (AID 1347159); note: nearly all actives have a fitted effect of over 60% in size; note: potency is the fitted concentration of half-maximal effect
Method in brief: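 Unlinked NS2B/NS3, 25 nM; Rhod110 peptide, 1.5 microM; compounds, up to 114 microM. Reaction run 15 min at RT in 10 mM Tris-HCl pH 8.0, 0.01% Tween 20; kinetic fluorescence change fitted with a 4-parameter Hill model.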

[4] = qHTS to identify inhibitors of the type 1 interferon - major histocompatibility complex class I in skeletal muscle: primary screen against the NCATS Mechanism Interrogation Plate v5.0 (MIPE) Libary (AID 1347411); note: nearly all actives have a fitted effect of over 65% in size
Method in brief: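 IFN-beta-driven (4 ng/ml) HLA-B-HiBit expression in CRISPR-tagged C25cl48 myoblasts; compounds 11-pt, 1:3, max 46 uM, 24 hr exposure; lytic NanoLuc complementation luminescence.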

[5] = Confirmatory screen NINDS Rhodamine qHTS for Zika virus inhibitors (AID 1347161); note: nearly all actives have a fitted effect of over 60% in size; note: potency is the fitted concentration of half-maximal effect
Method in brief: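 Aprotinin served as in-plate control. Conditions: 25 nM linked NS2B-NS3, pH 8.0 Tris buffer, titrated compounds, 15 min preincubation and 15 min reaction with 1.5 microM Rhod110 substrate at room temperature.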

[6] = test system: Zika virus NS2B-NS3 protease (linked); experiment: 384 well plate NINDS AMC confirmatory qHTS for Zika virus inhibitors (AID 1347163); note: potency is the fitted concentration of half-maximal effect; nearly all actives have a fitted effect of over 50% in size
Method in brief: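 Enzyme (5, 30 or 60 nM final) first met test compounds for ~15 min. The AMC-tagged peptide Ac-VKTGKR-AMC followed at 30 microM. Fluorescence was then recorded at 25 min and scaled against no-enzyme and no-inhibitor wells.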

[7] = test system: Zika virus NS2B-NS3 protease (linked construct); experiment: 384 well plate NINDS Rhodamine confirmatory qHTS for Zika virus inhibitors (AID 1347164);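 note: fluorescence from protease cleavage of Ac-LKRR-rhodamine 110 substrate; potency is the fitted concentration of half-maximal effect; nearly all actives have a fitted effect of over 65% in size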
Method in brief: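 Fluorescence read at ex 485 nm/em 538 nm, 25 min after adding 10 microM Ac-LKRR-Rd substrate at room temperature in the dark; signal normalized to no-enzyme and no-inhibitor controls. Enzyme final 5, 30 or 60 nM; compounds, ~15 min preincubation.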

[8] = Vero cells viability qHTS for Zika virus inhibitors (AID 1347167)
Method in brief: (§1)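 To flag cytotoxic protease inhibitors, viability is measured by ATP-dependent luminescence (CellTiter Glo) after cells attached overnight receive compound for 24 to 48 hours in DMEM with 4% FBS.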

[9] = HepG2 cells viability qHTS for Zika virus inhibitors (AID 1347168)
Method in brief: as §1

[10] = target: Protein phosphatase 1D (Homo sapiens) (UniProt O15297); experiment: RapidFire Mass Spectrometry qHTS Assay for Modulators of WT P53-Induced Phosphatase 1 (WIP1) (AID 1347424);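 note: amount of dephosphorylated VEPPL-S-QETFS peptide product formed by WIP1; series mostly up to about 63 µM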
Method in brief: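 Mass-spectrometric measurement of dephosphorylated peptide after a 5 min room-temperature reaction of 10 nM WIP1 with 2 uM phosphopeptide, following 1 h compound preincubation in 30 mM MgCl2 buffer.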

[11] = target: Protein phosphatase 1D (Homo sapiens) (UniProt O15297); experiment: Rhodamine-PBP qHTS Assay for Modulators of WT P53-Induced Phosphatase 1 (WIP1) (AID 1347425)
Method in brief: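 Steps: enzyme with Rh-PBP sensor and compounds, room-temperature incubation of 1 hr, baseline read, addition of VEPPL-pS-QETFS (10 uM final), kinetic fluorescence reads at 525/598 nm. Activity equals final minus baseline signal.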

[12] = target: Lysine-specific demethylase 5B (Homo sapiens) (UniProt Q9UGL1); experiment: Optimization screen for KDM5B Histone Demethylases FDH coupled qHTS against the LOPAC library (AID 1347166)
Method in brief: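 KDM5BDeltaAP (200nM final) in 50mM HEPES pH 7.5, 0.01% Tween-20 was preincubated with compound for 10 min at room temperature. A substrate mix of 12.5uM H3K4Me3, 25uM a-ketoglutarate, ascorbate, Fe2+, NAD+ and formaldehyde dehydrogenase was then added. NADH fluorescence (340/450 nm) was read initially and after 30 min.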

[13] = Tertiary RLuc qRT-PCR qHTS assay for Zika virus inhibitors (AID 1347169); note: nearly all actives have a fitted effect of over 55% in size; note: potency is the fitted concentration of half-maximal effect
Method in brief: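 Luminescence read-out: live-cell Renilla luciferase substrate applied to infected Vero cells, signal measured after 1-1.5 hrs. Cells had received compound before ZIKV-RLuc (Cambodian strain, MOI 1-2) infection and were incubated 48-72 hrs at 37 degrees C.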

[14] = qHTS to identify inhibitors of the type 1 interferon - major histocompatibility complex class I in skeletal muscle: primary screen against the NCATS LOPAC collection (AID 1347405);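 note: human myoblasts with HiBiT tag on endogenous HLA-B stimulated by IFN-beta; lytic HiBiT luminescence reporting HLA-B protein level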
Method in brief: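 IFN-beta-stimulated (4 ng/ml) HLA-B HiBiT knock-in myoblasts, compound-treated 24 hrs up to 46 uM final; signal via LgBiT complementation and furimazine luminescence.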

[15] = qHTS to identify inhibitors of the type 1 interferon - major histocompatibility complex class I in skeletal muscle: primary screen against the NCATS Pharmaceutical Collection (AID 1347407);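 note: luminescence of HiBiT knocked into endogenous HLA-B as interferon-induced MHC class I level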
Method in brief: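 HLA-B HiBiT myoblasts, dexamethasone-free growth medium + 4 ng/ml IFN-b; compounds pinned 1 h after seeding, […] from 46 uM; 24 h, 37 C, 5% CO2; lytic HiBiT detection, 10 min RT, luminescence.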

[16] = qHTS for inhibitors of adenylyl cyclases using a fission yeast platform: a pilot screen against the NCATS LOPAC library (AID 1347410)
Method in brief: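 Read-out: fbp1-GFP fluorescence by laser scanning cytometry (488 nm laser), a gain of signal when AC/cAMP-PKA signalling is inhibited. Strain CHP2027 expressing AC9, GNAS and PDE4D2; compounds at up to 57 µM; 18 h, 30C.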

[17] = Validation qHTS assay for inhibitors of Activation Induced Cytidine Deaminase (AID): UDG Counterscreen signal (AID 1347427)
Method in brief: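 Fluorescence at 560 nm excitation, 665 nm emission reports UDG signal after 250 mM NaOH (2x) addition and 30 min. Enzymes (AID 1 uM, UDG 2 U/mL, at 4/3x) preincubated 10 min with compound, then 4 h with 4x 250 nM DJC20/DJC23 substrate at room temperature.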

[18] = target: Single-stranded DNA cytosine deaminase (Homo sapiens) (UniProt Q9GZX7); experiment: Validation qHTS assay for inhibitors of Activation Induced Cytidine Deaminase (AID): AID signal (AID 1347429)
Method in brief: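 Compounds (up to 114 uM final) are tested against AID plus UDG using DJC20/DJC23 FRET substrate. Reactions incubate 4 hr at room temperature, receive NaOH for 30 min, and are read at Ex 540/Em 590 nm.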

Measured: Potency

Sequence of Protein phosphatase 1D (Homo sapiens) (O15297 whole entry, looked up): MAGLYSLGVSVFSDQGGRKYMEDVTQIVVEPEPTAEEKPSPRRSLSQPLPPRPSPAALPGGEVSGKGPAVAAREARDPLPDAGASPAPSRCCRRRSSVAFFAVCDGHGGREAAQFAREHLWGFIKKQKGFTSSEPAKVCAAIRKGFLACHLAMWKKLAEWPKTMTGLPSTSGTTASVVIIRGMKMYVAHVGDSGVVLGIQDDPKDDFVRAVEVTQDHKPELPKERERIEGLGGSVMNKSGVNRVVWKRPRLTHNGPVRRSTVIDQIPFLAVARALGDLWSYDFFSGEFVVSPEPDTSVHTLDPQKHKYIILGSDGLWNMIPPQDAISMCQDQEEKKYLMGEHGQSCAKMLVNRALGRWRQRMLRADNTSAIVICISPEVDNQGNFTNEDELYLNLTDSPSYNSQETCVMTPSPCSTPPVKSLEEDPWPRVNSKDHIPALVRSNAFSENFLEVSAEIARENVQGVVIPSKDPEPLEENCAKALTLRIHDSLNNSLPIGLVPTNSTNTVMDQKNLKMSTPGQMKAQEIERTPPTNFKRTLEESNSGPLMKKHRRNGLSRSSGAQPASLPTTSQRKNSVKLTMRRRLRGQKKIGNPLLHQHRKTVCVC
Sequence of Single-stranded DNA cytosine deaminase (Homo sapiens) (Q9GZX7 whole entry, looked up): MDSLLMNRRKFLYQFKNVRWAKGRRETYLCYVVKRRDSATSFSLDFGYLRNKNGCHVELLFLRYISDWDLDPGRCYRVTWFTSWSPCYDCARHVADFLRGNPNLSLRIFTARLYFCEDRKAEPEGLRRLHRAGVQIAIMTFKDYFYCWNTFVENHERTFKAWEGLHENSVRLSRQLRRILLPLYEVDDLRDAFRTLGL
Sequence of Lysine-specific demethylase 5B (Homo sapiens) (Q9UGL1 whole entry, looked up): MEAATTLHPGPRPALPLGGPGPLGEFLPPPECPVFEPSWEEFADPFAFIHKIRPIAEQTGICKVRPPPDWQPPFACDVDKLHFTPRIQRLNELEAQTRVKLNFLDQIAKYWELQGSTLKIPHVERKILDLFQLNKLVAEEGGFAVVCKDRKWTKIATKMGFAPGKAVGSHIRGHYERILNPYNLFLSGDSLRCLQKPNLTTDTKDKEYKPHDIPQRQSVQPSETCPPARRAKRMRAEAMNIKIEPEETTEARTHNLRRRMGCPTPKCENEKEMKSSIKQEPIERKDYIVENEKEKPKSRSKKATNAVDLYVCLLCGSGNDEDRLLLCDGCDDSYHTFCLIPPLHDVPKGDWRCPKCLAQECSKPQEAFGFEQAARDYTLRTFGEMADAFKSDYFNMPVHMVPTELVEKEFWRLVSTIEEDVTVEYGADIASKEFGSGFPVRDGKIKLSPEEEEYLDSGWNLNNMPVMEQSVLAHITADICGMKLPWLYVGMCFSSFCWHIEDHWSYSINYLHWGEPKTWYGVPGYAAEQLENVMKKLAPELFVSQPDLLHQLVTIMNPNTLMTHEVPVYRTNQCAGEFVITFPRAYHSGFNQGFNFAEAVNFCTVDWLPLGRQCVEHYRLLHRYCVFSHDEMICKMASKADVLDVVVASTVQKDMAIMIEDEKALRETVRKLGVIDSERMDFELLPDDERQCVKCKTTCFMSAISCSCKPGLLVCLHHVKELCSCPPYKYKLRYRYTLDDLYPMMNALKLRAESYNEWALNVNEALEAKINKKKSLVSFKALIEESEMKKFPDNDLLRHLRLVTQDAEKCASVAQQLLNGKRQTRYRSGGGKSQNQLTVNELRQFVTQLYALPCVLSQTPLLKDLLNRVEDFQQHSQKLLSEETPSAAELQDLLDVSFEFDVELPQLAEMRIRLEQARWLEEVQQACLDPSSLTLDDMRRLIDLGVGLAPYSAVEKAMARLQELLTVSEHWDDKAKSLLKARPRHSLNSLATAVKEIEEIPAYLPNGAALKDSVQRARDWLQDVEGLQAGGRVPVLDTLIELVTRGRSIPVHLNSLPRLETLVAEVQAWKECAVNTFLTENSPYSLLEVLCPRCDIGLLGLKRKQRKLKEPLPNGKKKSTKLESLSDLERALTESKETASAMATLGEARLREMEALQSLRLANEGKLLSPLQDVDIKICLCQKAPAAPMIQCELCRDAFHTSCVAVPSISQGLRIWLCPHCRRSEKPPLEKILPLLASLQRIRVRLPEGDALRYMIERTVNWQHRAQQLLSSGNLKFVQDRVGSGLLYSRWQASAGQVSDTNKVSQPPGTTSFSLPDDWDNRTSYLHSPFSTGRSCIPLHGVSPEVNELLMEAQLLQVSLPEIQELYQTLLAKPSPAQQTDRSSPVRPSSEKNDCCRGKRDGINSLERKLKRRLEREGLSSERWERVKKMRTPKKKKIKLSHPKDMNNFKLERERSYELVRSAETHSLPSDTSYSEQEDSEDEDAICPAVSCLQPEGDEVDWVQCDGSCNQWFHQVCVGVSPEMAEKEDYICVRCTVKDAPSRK

COc1cc2nccc(Oc3ccc(NC(=O)NC4CC4)c(Cl)c3)c2cc1C(N)=O
inactive: [1] | [2]

O=C(Nc1ccc(F)c(C(F)(F)F)c1)Nc1nnc(-c2ccncc2)s1
inactive: [1] | [4]
active: [3] 8.91 µM | [2] 2.82 µM

CC1(C)CNc2cc(NC(=O)c3cccnc3NCc3ccncc3)ccc21
inactive: [1] | [3] | [2] | [4]

C[C@H](NC(=O)Cc1cc(F)cc(F)c1)C(=O)N[C@@H]1C(=O)N(C)c2ccccc2-c2ccccc21
inactive: [1] | [2]

CC(C)(N)C(=O)N[C@H](COCc1ccccc1)C(=O)N1CCC2(CC1)CN(S(C)(=O)=O)c1ccccc12
inactive: [1] | [3] | [2] | [4]

COc1ccc(CCN2CCN(CCCc3ccccc3)CC2)cc1OC
inactive: [1] | [3] | [2] | [4]

COc1ccccc1-c1cccc(-c2c(O)c3cc(C#N)c(Cl)cc3[nH]c2=O)c1
active: [1] 49.4 µM | [5] 27.8 µM | [6] 50.1 µM | [7] 7.08 µM
inactive: [8] | [9] | [4]

Clc1ccc(Nc2nnc(Cc3ccncc3)c3ccccc23)cc1
inactive: [1] | [2] | [4] | [10] | [11]

CN(C)C(=O)c1ccc(S(=O)(=O)c2ccc(NC(=O)[C@@](C)(O)C(F)(F)F)c(Cl)c2)cc1
inactive: [1] | [3] | [2] | [4]

Cc1[nH]c(=O)c(C#N)cc1-c1ccc2nccn2c1
inactive: [1] | [5] | [12] | [8] | [9] | [13] | [14] | [15] | [16] | [4] | [10] | [11] | [17] | [18]

CN1CCN(CCCN2c3ccccc3Sc3ccc(C(F)(F)F)cc32)CC1
inactive: [1] | [5] | [12] | [8] | [14] | [16] | [4] | [10] | [11] | [17] | [18]

Cc1cn[nH]c1
inactive: [1] | [12] | [14] | [15] | [16] | [4] | [10] | [11] | [17] | [18]

Cn1cnc([N+](=O)[O-])c1Sc1ncnc2nc[nH]c12
inactive: [1] | [12] | [8] | [9] | [14] | [15] | [16] | [4] | [10] | [11] | [17] | [18]
active: [13] 26.9 µM

O=c1[nH]cnc2[nH]ncc12
inactive: [1] | [12] | [14] | [15] | [16] | [4] | [10] | [11] | [17] | [18]

Nc1ccc(S(=O)(=O)Nc2ccnn2-c2ccccc2)cc1
inactive: [1] | [12] | [14] | [15] | [16] | [10] | [11] | [17] | [18]
